Screening data from PubChem BioAssay.
TDP1 cell CPT: DT40-hTDP1 cell growth loss with CPT. chicken DT40 Tdp1-/-;hTDP1 cells + 20 nM CPT, ATP luminescence, 48 h. Potency, µM (highest dose often 46.2 µM), hits mostly inhibitors. hit rate 12% among 420,000. AID 686979; note: nearly all actives have a fitted effect of over 55% in size
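Chicken DT40 Tdp1-/- cells stably complemented with human TDP1 were seeded at 400 cells/well in medium containing 20 nM camptothecin, exposed to pin-transferred compounds, and grown at 37 °C for at least 48 hr. Viability was read as ATP luminescence.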
TDP1 cell noCPT: qHTS for Inhibitors of human tyrosyl-DNA phosphodiesterase 1 (TDP1): qHTS in cells in absence of CPT. DT40 Tdp1-/- hTDP1 cells, no CPT, ATP luminescence, 48 h. Potency, µM (series often up to 46.2 µM), hits mostly inhibitors. hit rate 15% among 420,000; note: nearly all actives have a fitted effect of over 55% in size
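Growth kinetics read by CellTiter-Glo luminescence after ≥48 hr at 37 °C. Cells: DT40 Tdp1-/- stably carrying human TDP1, 400 per well, compound exposure in the absence of CPT (DMSO vehicle).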
IL-1B inflam inh: inhibitors of inflammasome signaling (IL-1 beta secretion) | THP-1 LPS/ATP IL-1B secretion, AlphaLISA, 16 h; hits give low values | activity change, % at 57.5 µM | hit rate 4.7% among 360,000 | AID 743279; in the data active = activity change below about -50%; inconclusive = mostly about -30% to -49%
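THP-1 cells pretreated 1 hr with compounds (up to 57.5 uM final), then stimulated with LPS (250 ng/mL final) plus ATP (1.25 mM final); secreted IL-1B measured by AlphaLISA after 16 hr, decreased signal indicating inhibition.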
HT1080NT lethal: kills 2HG-producing HT-1080-NT fibrosarcoma cells. HT-1080-NT fibrosarcoma viability, CellTiter-Glo ATP luminescence, 48 h. Potency, µM (top dose mostly 46.1 µM), actives largely listed as cytotoxic. hit rate 1.6% among 360,000. AID 686970;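 note: NT is the 2HG producing partner of a matched IDH1 knockdown line; nearly all actives have a fitted effect of over 55% in size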
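A 48-hour cytotoxicity screen used HT-1080-NT cells plated 2 hours before compound delivery. ATP-based CellTiter-Glo luminescence measured viability, normalized to DMSO and no-cell controls.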
12-LOX inh: blocks human arachidonate 12S-lipoxygenase. AID 1671190. P18054. hit rate 1.1% among 580,000. Potency, µM (highest dose often 108 µM), usual class: inhibitors. purified 12hLO, xylenol orange hydroperoxide absorbance
Target sequence (P18054 whole entry, looked up): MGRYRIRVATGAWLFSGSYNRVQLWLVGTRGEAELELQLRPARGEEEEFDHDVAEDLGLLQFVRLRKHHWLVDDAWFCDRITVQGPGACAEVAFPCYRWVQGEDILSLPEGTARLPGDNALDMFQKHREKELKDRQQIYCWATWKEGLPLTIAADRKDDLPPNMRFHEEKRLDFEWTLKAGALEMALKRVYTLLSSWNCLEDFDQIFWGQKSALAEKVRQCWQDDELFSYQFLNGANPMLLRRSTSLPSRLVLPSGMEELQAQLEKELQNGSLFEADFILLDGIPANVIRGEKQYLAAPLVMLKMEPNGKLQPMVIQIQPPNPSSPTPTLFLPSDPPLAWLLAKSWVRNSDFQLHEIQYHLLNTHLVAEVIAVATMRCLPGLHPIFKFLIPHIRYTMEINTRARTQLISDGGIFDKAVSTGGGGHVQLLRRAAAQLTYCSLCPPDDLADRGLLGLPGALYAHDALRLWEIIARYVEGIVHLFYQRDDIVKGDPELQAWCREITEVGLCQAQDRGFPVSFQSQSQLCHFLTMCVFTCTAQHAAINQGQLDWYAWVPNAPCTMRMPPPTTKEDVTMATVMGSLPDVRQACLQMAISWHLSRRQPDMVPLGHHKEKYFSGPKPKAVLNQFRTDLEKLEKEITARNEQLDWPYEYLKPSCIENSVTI
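Purified human 12hLO at 150 nM in 25 mM Hepes, 0.01% Triton X-100, pH 7.0, preincubated 15 min at room temperature with compound. Reaction started with 40 uM arachidonic acid, 30 min at room temperature. Hydroperoxide measured by Fe-xylenol orange, 573/405 nm absorbance ratio.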
HT1080 IDH1KD tx: toxicity to HT-1080 IDH1 knockdown cells (counter line). AID 686971. hit rate 2% among 360,000. Potency, µM (series often up to 46.1 µM), hits mostly cytotoxic. HT-1080 IDH1 knockdown viability, ATP luminescence, 48 h
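Luminescent ATP read-out (CellTiter-Glo, 10 min at room temperature) after 48 h compound exposure at 37 °C gave viability of IDH1-knockdown HT-1080 cells. Activity was normalised to DMSO and cell-free wells, then fitted as concentration-response curves.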
Hits are given with their value; . = inactive; ? = inconclusive; / = no result given; [ ] = remark or other dose. This excerpt belongs to a sample that is enriched for hits. Unless noted, calls come from the whole dose curve; as a rule, active = well fitted curve in the direction sought with a large enough effect; inconclusive = small, poorly fitted or top-dose-only effect, or another doubt; inactive = no such curve, though single readings can be large; an effect the other way counts as inactive or inconclusive.

SMILES	TDP1 cell CPT	TDP1 cell noCPT	IL-1B inflam inh	HT1080NT lethal	12-LOX inh	HT1080 IDH1KD tx
Cc1ccc(C)c(OCC(O)Cn2nc(-c3cccs3)oc2=O)c1 (stereo unspecified)	/	/	/	/	.	/
O=C(NCc1nnc2ccc(-c3ccccc3)nn12)c1cc(F)ccc1Cl	/	/	/	/	.	/
CCOC(=O)/C(=N/O)C1=NC(C)(C)Cc2cc(C)c(C)cc21	.	.	-71.7	.	.	.
CC(C)(C)c1ccc(C(=O)Nc2ccc(N3CCOCC3)cc2)cc1	18µM	18µM	?	?	?	?
CC(=O)Nc1ccc(Nc2nc(-c3ccccc3)nc3ccccc23)cc1	18.4µM	23.1µM	?	.	.	.
COc1cc(NC(=O)c2sc(-c3c(F)cccc3OC)nc2C)cc(OC)c1OC	/	/	/	/	.	/
Cc1cc(C(=O)N2CCC(N3C[C@H](O)C[C@H]3C(=O)NC3CCCCC3)CC2)n(C)n1	/	/	/	/	.	/
C=CCn1c(SCC(C)=O)nc2scc(-c3ccc(C)o3)c2c1=O	?	?	.	.	.	?
COc1ccc(S(=O)(=O)N2CCCC(C(=O)NCCC3=CCCCC3)C2)cc1 (stereo unspecified)	.	?	.	.	.	.
CC1(C)CC[C@]2(C(=O)n3ccnc3)CC[C@]3(C)[C@H](C(=O)C=C4[C@@]5(C)C=C(C#N)C(=O)C(C)(C)[C@@H]5CC[C@]43C)[C@@H]2C1	0.58µM	0.65µM	-100	4.1µM	?	3.7µM
O=C(Nc1ccc2c(c1)OCCO2)C(c1ccnc2ccccc12)N1CCC(Cc2ccccc2)CC1 (stereo unspecified)	?	18µM	.	.	.	.
CCc1ccc(-c2nc(CSCC(=O)NCc3ccccc3OC)c(C)o2)cc1	21µM	16µM	/	/	.	/
CC(C)(C)S(=O)(=O)N1Cc2cc(CO)ccc2[C@H]1CCO	/	/	/	/	.	/
Cc1ccccc1-c1cnc2[nH]cc(CC(=O)NCCN(C)C)c2c1	/	/	/	/	.	/
C=C(C)COc1ccc2c(C)c(CC(=O)NCCc3ccc(S(N)(=O)=O)cc3)c(=O)oc2c1	/	/	/	/	.	/
COc1ccc(-c2c(-c3ccc(OCCN4CCC(C)CC4)cc3O)n[nH]c2C)cc1	/	/	/	/	.	/
CCOC(=O)c1ccc(N2C(=O)c3n[nH]c(C)c3C2c2ccccn2)cc1 (stereo unspecified)	.	.	.	.	.	.
COc1ccc(O)c(/C=C2/SC(=S)N(Cc3ccccc3)C2=O)c1	?	21µM	.	.	.	.
CC(=O)Nc1ccc(S(=O)(=O)Nc2ccc3c(c2)OCCO3)cc1Cl	?	7.31µM	.	.	.	?
COC(=O)[C@@]1(C#N)CC(=O)N([C@@H](CO)c2ccccc2)[C@H]1c1ccccc1	/	/	/	/	.	/
CCOC(=O)C1=CCN(S(=O)(=O)c2ccccc2F)C1c1cccc(C)c1 (stereo unspecified)	?	?	.	.	.	.
COC(=O)c1ccccc1NC(=O)C1COc2ccccc2O1 (stereo unspecified)	.	.	.	.	.	.
OC(c1ccc(Cl)c(F)c1)c1ncc(-c2ccc(Oc3ccccc3)cc2)[nH]1 (stereo unspecified)	23µM	?	?	?	?	?
CCN(CC)C(=O)CN1C(=O)NC2(CCC(C(C)(C)C)CC2)C1=O (stereo unspecified)	/	/	/	/	.	/
COCCN1CCN(c2c(C)c(C)nc3cc(-c4cccc(OC)c4)nn23)CC1	?	?	.	.	.	.
SMILES	TDP1 cell CPT	TDP1 cell noCPT	IL-1B inflam inh	HT1080NT lethal	12-LOX inh	HT1080 IDH1KD tx
COC(=O)C1=C(C)N(Cc2ccccc2)C(=NCc2ccc3c(c2)OCO3)N[C@H]1c1ccccc1	?	18µM	-57	.	?	.
CCOC(=O)CSc1nc(-c2ccccc2)cc(C(F)(F)F)c1C#N	.	.	/	/	.	/
CS(=O)(=O)N1CCC2(CCCN(Cc3ccc(C#N)cc3)C2)CC1	.	.	/	/	.	/
COc1ccc(-c2cc(-c3c(O)c(OC)c4occc4c3OC)[nH]n2)cc1OC	?	20.6µM	-63.2	?	.	?
O=C1NC(=Nc2ccc(F)cc2)SC1Cc1ccc(F)cc1 (stereo unspecified)	?	?	?	.	.	.
COc1ccc(C(=O)NC2CCN(c3ccc(F)cc3)C2=O)cc1 (stereo unspecified)	/	/	/	/	.	/
CN1C(=O)c2ccccc2Sc2ccc(NC(=O)COc3ccccc3)cc21	4.1µM	2.9µM	/	/	.	/
O=C(NCCNc1ccccn1)Nc1ccccc1	/	/	/	/	.	/
COc1ccc(Cl)cc1N1C(=O)/C(=C/c2sccc2C)N=C1SCC(=O)NC1CC1	?	16.4µM	-69.9	.	?	.
COc1cccc(N/C(=N/C(=S)Nc2ccc(C)cc2C)Nc2nc(C)cc(C)n2)c1	?	18µM	.	?	.	?
CC(C)COc1ccc(C(=O)NCC2OCCc3ccccc32)cc1 (stereo unspecified)	?	15µM	/	/	.	/
COc1ccc(NC(=S)NCCc2ccccc2)c(C)c1	.	.	.	.	?	.
COc1ccc(C(=O)Nc2nc(-c3cccs3)cs2)cc1	?	?	-72	.	?	.
COc1cccc(Nc2nc3c(S(=O)(=O)c4ccccc4)nnn3c3ccsc23)c1	/	/	/	/	.	/
COC(=O)c1c(NC(=O)COc2ccc(Cl)cc2)sc2c1CC(C)(C)NC2(C)C	2.91µM	3.66µM	-97.0	.	.	.
COc1ccc(S(=O)(=O)n2nc(C)c(S(=O)(=O)N3CCCCC3)c2C)cc1	.	.	/	/	?	/
COc1ccc(-c2noc(CCC(=O)N(C)c3cccc(C)c3)n2)cc1	?	?	.	.	.	.
COc1ccc(CCNC(=O)c2cc(S(=O)(=O)N3CCC4(CC3)OCCO4)ccc2F)cc1OC	?	23.1µM	.	.	.	.
O=CNNC(=S)Nc1ccc(Cl)cc1Cl	/	/	/	/	.	/
N#Cc1c(-c2ccc(Cl)cc2)c(C#N)c(=O)n(N)c1N	?	29.1µM	.	.	.	.
CCNC(=O)N[C@H]1[C@H](O)[C@@H](N2CCN(c3ccccc3OC)CC2)[C@@H]2OC[C@H]1O2	/	/	/	/	.	/
Cc1[nH]c2ccccc2c1/C=C/c1nc2ccccc2c(=O)[nH]1	?	10µM	-103	?	?	16µM
COc1ccc(CN2CCCCCC2)cc1Br	.	.	.	.	1µM	.
